Here are results for 39 compounds from ChEMBL document CHEMBL3988442, “University of Dundee, Small-Polar-MMV Screening Library” (2021).

Sequence of Chromo domain-containing protein 1 (Saccharomyces cerevisiae (strain ATCC 204508 / S288c) (Baker's yeast)) (P32657 whole entry, the tested form may be a part): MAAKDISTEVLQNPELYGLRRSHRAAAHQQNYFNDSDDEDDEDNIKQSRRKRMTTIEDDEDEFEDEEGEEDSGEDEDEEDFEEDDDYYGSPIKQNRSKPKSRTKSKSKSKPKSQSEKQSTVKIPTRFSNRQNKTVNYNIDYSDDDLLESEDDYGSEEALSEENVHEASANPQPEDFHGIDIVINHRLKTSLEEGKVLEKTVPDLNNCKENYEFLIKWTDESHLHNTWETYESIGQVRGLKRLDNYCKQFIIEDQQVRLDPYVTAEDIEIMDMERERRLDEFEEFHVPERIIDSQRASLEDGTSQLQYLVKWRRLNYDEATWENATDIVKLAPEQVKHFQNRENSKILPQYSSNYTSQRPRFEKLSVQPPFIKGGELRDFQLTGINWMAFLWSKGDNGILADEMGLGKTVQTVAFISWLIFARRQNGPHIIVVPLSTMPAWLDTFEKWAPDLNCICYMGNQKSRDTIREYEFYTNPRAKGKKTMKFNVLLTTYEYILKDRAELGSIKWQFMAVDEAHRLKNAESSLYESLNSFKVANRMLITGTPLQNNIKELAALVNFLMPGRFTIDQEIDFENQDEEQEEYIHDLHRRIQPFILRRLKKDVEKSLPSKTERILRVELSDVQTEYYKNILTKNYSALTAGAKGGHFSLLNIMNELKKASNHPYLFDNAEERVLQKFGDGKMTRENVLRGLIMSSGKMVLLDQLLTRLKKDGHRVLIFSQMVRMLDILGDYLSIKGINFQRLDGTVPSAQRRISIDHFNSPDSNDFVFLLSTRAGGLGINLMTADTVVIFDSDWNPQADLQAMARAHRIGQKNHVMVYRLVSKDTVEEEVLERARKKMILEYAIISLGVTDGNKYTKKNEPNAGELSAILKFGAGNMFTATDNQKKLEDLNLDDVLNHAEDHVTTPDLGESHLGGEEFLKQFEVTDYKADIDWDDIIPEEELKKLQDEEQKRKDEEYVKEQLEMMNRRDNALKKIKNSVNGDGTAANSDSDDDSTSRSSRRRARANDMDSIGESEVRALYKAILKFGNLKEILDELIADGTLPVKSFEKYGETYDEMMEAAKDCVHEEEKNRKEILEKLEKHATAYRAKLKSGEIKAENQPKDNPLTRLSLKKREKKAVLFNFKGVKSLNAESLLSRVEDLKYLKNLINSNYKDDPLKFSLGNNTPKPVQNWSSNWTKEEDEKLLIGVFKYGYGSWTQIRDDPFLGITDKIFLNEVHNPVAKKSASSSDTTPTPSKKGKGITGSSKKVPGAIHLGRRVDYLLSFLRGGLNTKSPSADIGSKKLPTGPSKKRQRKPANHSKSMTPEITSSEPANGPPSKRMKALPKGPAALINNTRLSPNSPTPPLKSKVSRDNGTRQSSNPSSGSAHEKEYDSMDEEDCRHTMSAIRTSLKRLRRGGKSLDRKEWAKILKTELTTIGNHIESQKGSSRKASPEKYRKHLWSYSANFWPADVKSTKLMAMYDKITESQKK

The target of the first assay is T1, Tyrosyl-tRNA synthetase, putative (Trypanosoma cruzi (strain CL Brener)) (UniProt Q4DSP6).
T1 sequence (whole entry): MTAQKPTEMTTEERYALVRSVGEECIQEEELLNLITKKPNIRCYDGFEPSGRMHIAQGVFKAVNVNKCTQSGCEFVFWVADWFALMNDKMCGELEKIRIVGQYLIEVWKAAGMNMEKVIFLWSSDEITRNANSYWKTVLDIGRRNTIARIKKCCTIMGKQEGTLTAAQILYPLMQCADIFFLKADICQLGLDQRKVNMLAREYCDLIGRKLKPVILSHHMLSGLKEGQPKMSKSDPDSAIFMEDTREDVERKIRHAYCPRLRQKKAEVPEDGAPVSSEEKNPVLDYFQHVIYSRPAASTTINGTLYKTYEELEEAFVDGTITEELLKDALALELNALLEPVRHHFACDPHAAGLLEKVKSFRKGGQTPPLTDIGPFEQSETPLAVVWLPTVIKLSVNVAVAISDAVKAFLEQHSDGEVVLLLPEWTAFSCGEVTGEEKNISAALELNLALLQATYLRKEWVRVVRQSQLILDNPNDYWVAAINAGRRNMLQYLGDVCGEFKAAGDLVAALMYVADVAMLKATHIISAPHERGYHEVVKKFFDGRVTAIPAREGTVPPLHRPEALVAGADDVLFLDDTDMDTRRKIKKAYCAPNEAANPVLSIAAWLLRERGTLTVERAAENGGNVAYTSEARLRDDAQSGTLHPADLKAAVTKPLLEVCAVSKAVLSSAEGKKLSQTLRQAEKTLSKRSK
As to the kind of experiment: Trypanosoma cruzi tyrosyl tRNA synthetase (TcYRS) SOP. The class given is functional. On the set-up: scale not given: direction of the effect not stated beside the values. Particulars: 30 µM.
Consider `COc1cc(CNc2cnn(C)c2)cc2c1OCCO2`, for which the Percent Effect is -14.6%.
On the same count and under the same terms, with `CCOCC1CN(S(C)(=O)=O)Cc2ncn(CC3CC3)c21` (centres undefined) the figure was 13.6%; with `COc1ccc(C(=O)Nc2cnn(CC(=O)NC3CCCC3)c2)c(O)c1`, 25.9%; with `COCC(=O)N1CCCC1c1ccnc(Nc2cnccn2)n1` (centres undefined), 22.1%.
The same measure, in the same setting: then `Cn1cnc2c1CCN(CCCOc1ccc(C#N)cc1)C2`, with -1.27%; and `COCCN1CCC(NCc2cccc(F)c2)C1` (centres undefined), with 0%; and `Cc1nc(CCN(C)C(=O)C2COc3ccccc3C2)no1` (centres undefined), with 13.6%.
Same read-out and setting: with `COCC1CC2(CCN(C(=O)c3cccc(C)c3)CC2)CO1` (centres undefined) the figure was -3.85%; with `CC(C)CC(=O)N1CCCn2cnc(CN3CCCC3=O)c2C1`, 6.17%.
For `Cc1nc(C)n(CC2CCCN(Cc3nc(C4CC4)no3)C2)n1` (centres undefined), the Percent Effect came out at 23.5%.
Same read-out and setting: then `COc1cccc([C@@H]2CN(C(=O)c3ccc(C)cc3O)C[C@H]2C(=O)O)c1`, with 18.5%; and `Nc1nc(CN2CCCC(Cn3cncn3)C2)nc2ccccc12` (centres undefined), with 6.1%.
With `O=C1C(NS(=O)(=O)c2cc(F)cc(F)c2)CCN1Cc1ccccc1` (centres undefined), the Percent Effect is 1.27%.
Same read-out and setting: then `CCCc1nc(N2Cc3cnn(Cc4ccc(F)cc4)c3C2)no1`, with 11.1%; and `COc1cc(N2C[C@H]3OCC[C@H]3[C@H](C(=O)NC3CC3)C2)ncn1`, with 6.17%.
For `CCN(Cc1cccc(Cl)c1)Cc1nc2c(cnn2C)c(=O)[nH]1`, the Percent Effect worked out at 18.8%.
For the compound `CC(C)c1ccc(OCn2ccc(C(=O)N3CCCC3)n2)cc1`, the Percent Effect was found to be 8.64%.
Same read-out and setting: then `CCc1cc(NC2CCN(S(C)(=O)=O)CC2)n2nc(C)c(C)c2n1`, with 2.56%.
Same read-out and setting: then `COc1c(CNCC(c2cccc(F)c2)N(C)C)c(C(C)C)nn1C` (centres undefined), with 9.41%; and `Cc1ccccc1C(=O)NCc1ccc(N2CCNC(=O)C2)c(F)c1`, with 12.2%.

A further assay has as its target Chromo domain-containing protein 1 (Saccharomyces cerevisiae (strain ATCC 204508 / S288c) (Baker's yeast)) (UniProt P32657). As to the kind of experiment: ScCHD-1 Enzyme Inhibition Assay. The conditions noted are these: 30 µM. The assay is classed as functional. On the set-up: scale not given: in the data most compounds retested in dose-response had high values.
Consider `CCN(CC)C(=O)c1ccn(COc2cc(C)cc(C)c2)n1`, for which the Percent Effect is -12.1%.
Take `Cc1cc(C(=O)N2C[C@@H]3COC[C@]3(c3nnc(C4CC4)o3)C2)on1`: the Percent Effect was -9%.
Still for that read-out and setting: with `COC(=O)c1ccc(N2CCN(CCN3CCOCC3)C(C)C2)cc1` (centres undefined) the figure was -4.27%; with `Cc1ccc(N2CCCC(NCc3cscn3)C2)nn1` (centres undefined), -5.79%.
On the same count and under the same terms, then `Cc1noc2ncc(C(=O)N(CC3CCOC3)C3CC3)cc12` (centres undefined), with -5.66%; and `Cc1cnn(CC2CCCN2c2nn3cc(C)nc3s2)c1` (centres undefined), with -26%; and `CCC(NC(=O)C1CCN(S(C)(=O)=O)CC1)c1ccc(OC)c(C)c1` (centres undefined), with 120%.
Same read-out and setting: with `CNC(=O)[C@@]12CCC3(CCN(S(C)(=O)=O)CC3)[C@@H]1CN(S(C)(=O)=O)C2` the figure was 1.21%; with `Cc1ccc(C(=O)N2CCN(CCCSCC#N)CC2)o1`, 0.208%; with `CC(=O)N(Cc1ncc(C)o1)C1CCN(CCNC2CCCCC2)C1` (centres undefined), -7.63%.
With `Cc1cnc(CN(C)CC2CCCN2c2cccnn2)cn1` (centres undefined), the Percent Effect is -25.4%.
Same read-out and setting: then `Cc1cnn(CC2CCCN2C(=O)c2cnc3n[nH]c(C)c3c2)c1` (centres undefined), with -32.5%.
The same measure, in the same setting: with `CC(=O)c1cccc(S(=O)(=O)N2CSCC2C(=O)NCC(F)(F)F)c1` (centres undefined) the figure was -23.2%.
On the same count and under the same terms, with `CCCN(Cc1ccccc1)Cn1nc(C)c2c(C)onc2c1=O` the figure was -13.4%; with `CN1CCCC(Cc2ccnc3ccncc23)CC1` (centres undefined), 4.65%.
Regarding `N#Cc1ccccc1CN1C[C@@H]2CC[C@H](C1)N(Cc1cscn1)C2=O`, the Percent Effect was -3.95%.
On the same count and under the same terms, then `CSc1ncc(C(=O)N2C[C@H]3CC[C@@H]2CN(Cc2ccccc2)C3)cn1`, with 0.291%.
Same read-out and setting: then `N#CCSCCCN1CCCN(C(=O)c2ccccc2)CC1`, with 6.49%.
Turning to `Cc1nn(C)c(N2CCOCC2)c1CNC(C)c1ccco1` (centres undefined), the Percent Effect is -8.31%.
Still for that read-out and setting: then `COc1cc(CNc2cnn(C)c2)cc2c1OCCO2`, with -4.73%; and `CCOCC1CN(S(C)(=O)=O)Cc2ncn(CC3CC3)c21` (centres undefined), with -6.43%; and `COc1ccc(C(=O)Nc2cnn(CC(=O)NC3CCCC3)c2)c(O)c1`, with -3.82%.
The same measure, in the same setting: with `COCC(=O)N1CCCC1c1ccnc(Nc2cnccn2)n1` (centres undefined) the figure was -7.89%.
Turning to `Cn1cnc2c1CCN(CCCOc1ccc(C#N)cc1)C2`, the Percent Effect is -3.4%.
With `COCCN1CCC(NCc2cccc(F)c2)C1` (centres undefined), the Percent Effect was -9.86%.
As to `Cc1nc(CCN(C)C(=O)C2COc3ccccc3C2)no1` (centres undefined), the Percent Effect was -7.23%.
Same read-out and setting: with `COCC1CC2(CCN(C(=O)c3cccc(C)c3)CC2)CO1` (centres undefined) the figure was -5.05%; with `CC(C)CC(=O)N1CCCn2cnc(CN3CCCC3=O)c2C1`, -0.173%.
Still for that read-out and setting: with `Cc1nc(C)n(CC2CCCN(Cc3nc(C4CC4)no3)C2)n1` (centres undefined) the figure was -12.5%; with `COc1cccc([C@@H]2CN(C(=O)c3ccc(C)cc3O)C[C@H]2C(=O)O)c1`, -5.84%; with `Nc1nc(CN2CCCC(Cn3cncn3)C2)nc2ccccc12` (centres undefined), 1.99%.
Still for that read-out and setting: with `O=C1C(NS(=O)(=O)c2cc(F)cc(F)c2)CCN1Cc1ccccc1` (centres undefined) the figure was -7.02%; with `CCCc1nc(N2Cc3cnn(Cc4ccc(F)cc4)c3C2)no1`, -7.25%; with `COc1cc(N2C[C@H]3OCC[C@H]3[C@H](C(=O)NC3CC3)C2)ncn1`, -1.62%.
